This note sets out measurements from PubChem BioAssay (NCI).

Holding throughout (test): NCI-60 one-dose screen, 48 h (100 = growth as untreated, 0 = no growth, -100 = all killed)
Common to all, as to conditions: 10 µM unless noted

The test system of test [1] is HCT-15 colon.
The subject of test [2] is HT29 colon.
Test [3] relates to SNB-75 CNS.
In test [4] the test system is SNB-19 CNS.
Test [5] concerns U251 CNS.
Test [6] has as its system PC-3 prostate.
Test [7] relates to SK-MEL-5 melanoma.
The subject of test [8] is UACC-62 melanoma.
In test [9] the test system is LOX IMVI melanoma.
The test system of test [10] is SK-MEL-28 melanoma.
The subject of test [11] is SK-MEL-2 melanoma.
The subject of test [12] is EKVX NSCLC.
In test [13] the test system is SN12C renal.
The subject of test [14] is UO-31 renal.
Test [15] relates to TK-10 renal.
In test [16] the test system is ACHN renal.
Test [17] has as its system CAKI-1 renal.
Test [18] relates to A498 renal.
Test [19] relates to CCRF-CEM leukemia.
The subject of test [20] is MOLT-4 leukemia.

Molecules are shown by their SMILES. This is part of a sample that, as a whole, favours compounds with a hit. Of some 83,000 tested, about 20% had one in any assay.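 Interpretation: 100, growth as untreated; towards 0, rising growth inhibition; 0, no net growth; 0 to -100, cell death. Compounds scoring below 10 were considered active.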 Unmarked numbers belong to inactive results. Activity calls are given as the source filed them.

On to `CCCCNc1ccc(C#N)c(OCCN(CC)CC)c1`, for which the growth was 102% in test [1]; 94.7% in [2]; 88.2% in test [3]; 98.1% in test [4]; 103% in test [5]; 93.1% in [6]. The growth was 93.9% in test [7]; 103% in test [8]; 102% in test [9]; 101% in test [10]; 105% in test [11]; 98.7% in test [12]. Moreover, the growth in test [13] is 105%; in test [14], 84.6%; in [15], 108%; in [16] it was 101%; in test [17], 98.6%; in [18] it was 117%. Moreover, the growth was 94.8% in test [19] and 88.2% in test [20].
With `N#C/C(=C/c1ccc([N+](=O)[O-])cc1)n1nnc2cc(F)c(F)cc21`, the growth was -7.15% (active) in test [1]; 69.4% in test [2]; 74.9% in test [3]; 73.7% in [4]; 59% in test [5]; 52.5% in [6]. In addition, the growth in test [7] was 88.6%; in test [8], 57.2%; in [9] it was 42.4%; in test [10], 97.6%; in test [11], 75.6%; in test [12], 103%. Also, the growth is 61.1% in test [13]; 64.7% in [14]; 24.5% in test [15]; 36.2% in [16]; 71.2% in test [17]; 75.3% in [18]. Also, the growth in [19] is 15.1%; in test [20], 38.6%.
On to `C=C1C(=O)O[C@H]2[C@H]1CC/C(COC(=O)NCc1ccc(Cn3c(=O)sn(CCI)c3=O)cc1)=C\CC[C@@]1(C)O[C@@H]21`, for which the growth in test [1] was 41.1%; in test [2] it was 39.8%; in test [3] it was 81.2%; in test [4] it was 97.2%; in [5], 73.3%; in test [6], 75.6%. For the same molecule, the growth in test [7] was 98.8%; in [8] it was 65.4%; in test [9] it was 35.1%; in test [10] it was 55.5%; in [11] it was 73.9%; in test [12], 91%. For the same molecule, the growth in test [13] is 70.3%; in test [14], 68.3%; in test [15] it was 0.429% (active); in test [16] it was 27.7%; in [17], 7% (active); in test [18], 120%. Moreover, the growth in test [19] was -16.1% (active); in test [20], -6.69% (active).
Turning to `O=[N+]([O-])c1ccc(-c2nc(N3CCOCC3)c3c4c(sc3n2)CCCC4)cc1`, the growth was 97.8% in [1]; 94.8% in [2]; 76.6% in [3]; 115% in test [4]; 102% in test [5]; 101% in [6]. The growth in test [7] was 94.1%; in test [8], 85.1%; in test [9], 86%; in test [10] it was 111%; in [11], 95.6%; in test [12], 93.8%. The growth in test [13] is 106%; in test [14], 67.2%; in [15], 105%; in test [16] it was 96.2%; in test [17] it was 76.5%; in test [18], 109%. The growth was 101% in [19] and 86.4% in [20].
`CCCC(O)Cn1ncc(C(=O)OCC)c1NC(=O)NCc1ccccc1F` (stereo not given): the growth is 105% in test [1]; 81.1% in [2]; 98.9% in test [3]; 102% in test [4]; 93.8% in test [5]; 93.4% in test [6]. For the same molecule, the growth in [7] was 93.2%; in test [8] it was 86.3%; in test [9] it was 93.9%; in test [10] it was 110%; in [11], 74.3%; in [12], 95.7%. Further, the growth in [13] is 96.8%; in test [14], 74.2%; in test [15], 99.1%; in [16], 107%; in [17], 80.1%; in [18], 90.7%. Moreover, the growth in test [19] is 76.3%; in [20], 71%.
For the molecule `COc1ccc(-c2nnc(-c3ccc4c(c3)nc(-c3ccncc3)n4C3CCCCC3)o2)cc1`, the growth was 53.6% in [1]; 53% in [2]; 72.2% in test [3]; 89.4% in test [4]; 59.7% in test [5]; 49.7% in test [6]. In addition, the growth is 17.2% in test [7]; 68.3% in test [8]; 72.5% in test [9]; 94.6% in test [10]; 77.3% in [11]; 64% in test [12]. In addition, the growth in [13] is 83.8%; in [14] it was 38.3%; in test [15], 75%; in test [16], 89.2%; in test [17] it was 89.7%; in test [18], 73.9%. Moreover, the growth in [19] is 55.5%; in test [20], 44.3%.
Take `COc1ccc2cc(C(=O)c3coc4ccc(O)cc34)ccc2c1`: the growth was 103% in [1]; 95.6% in test [2]; 101% in [3]; 104% in test [4]; 103% in test [5]; 95.5% in [6]. The growth in [7] was 99.5%; in [8], 98.7%; in [9] it was 97.4%; in [10], 111%; in test [11], 97%; in [12], 103%. Also, the growth in [13] is 98.8%; in [14] it was 68.4%; in [15], 103%; in test [16] it was 107%; in [17], 92.6%; in test [18] it was 105%. The growth was 56.4% in [19] and 81.1% in test [20].
